Results filed as inconclusive are left out. Entries that show only a call come without a potency. Calls of active or inactive are those of the source. Calls follow the shape of the dose curve; as a rule, active = well fitted curve in the direction sought with a large enough effect; inconclusive = small, poorly fitted or top-dose-only effect, or another doubt; inactive = no such curve, though single readings can be large; an effect the other way counts as inactive or inconclusive.
What was measured:
[1] = molecular target: Aldehyde dehydrogenase, mitochondrial (Homo sapiens) (UniProt P05091); experiment: qHTS for Inhibitors of the Aldehyde Dehydrogenase Family (ALDH2) Primary screen (AID 2061308); also: nearly all actives have a fitted effect of over 55% in size
[2] = molecular target: Retinaldehyde dehydrogenase 3 (Homo sapiens) (UniProt P47895); experiment: qHTS for Inhibitors of the Aldehyde Dehydrogenase Family (ALDH1A3) Primary screen (AID 2061315)

**Q.** `Cc1ccnc(NC(=O)N2CCN(c3cccc(C(F)(F)F)c3)CC2)c1` was tested. Which Potency [1] did it give?
**A.** Its Potency is “inactive”.

**Q.** And the Potency [2]?
**A.** Its Potency is “inactive”.

**Q.** With `CC(=O)N1CCc2cc(S(=O)(=O)Nc3ccc(C)c(C)c3)ccc21` as the compound, how does the Potency [1] read?
**A.** Its Potency is “inactive”.

**Q.** What about the Potency [2] of the same compound?
**A.** The Potency was “inactive”.

**Q.** Which results are given for `CCCn1c(-c2ccc(F)cc2)nc2c(NCCCCN(C)C)nc(C)nc21`?
**A.** Potency [1]: inactive; Potency [2]: inactive

**Q.** How did the Potency [1] turn out when `Cc1cccc(CNc2ncnc3ccc(-c4cccc(Cl)c4)cc23)c1` was run?
**A.** The Potency was “inactive”.

**Q.** What about the Potency [2] of the same compound?
**A.** Its Potency is “inactive”.

**Q.** With `COc1ccc(-c2nc3ccccc3c(=O)n2Cc2ccccc2)cc1COc1ccc(NC(C)=O)cc1` as the compound, how does the Potency [1] read?
**A.** The Potency was “inactive”.

**Q.** What about the Potency [2] of the same compound?
**A.** Its Potency is “inactive”.

**Q.** Which results are given for `Cc1cc(C)nc(NC(=S)N2CCN(Cc3cccc4ccccc34)CC2)c1`?
**A.** Potency [1]: inactive; Potency [2]: inactive

**Q.** `O=C1CCCC2=C1C(c1ccccc1Br)N=C(Nc1nc3ccccc3o1)N2` (stereo not given) was tested. Which Potency [1] did it give?
**A.** The Potency was “inactive”.

**Q.** What about the Potency [2] of the same compound?
**A.** The Potency was “inactive”.

**Q.** Which Potency [1] does the source give for `Clc1cccc(CSc2nc3ncc(Br)cc3[nH]2)c1` here?
**A.** The Potency was “inactive”.

**Q.** What about the Potency [2] of the same compound?
**A.** The Potency was “inactive”.

**Q.** How did the Potency [1] turn out when `c1ccc(COc2cccc(-c3nc4ccccc4s3)c2)cc1` was run?
**A.** The Potency was “inactive”.

**Q.** And the Potency [2]?
**A.** The Potency was “inactive”.

**Q.** What does the source list for `COc1ccc(C(=O)O[C@H]2C=COC=C3C=C4C(=O)N(C)C(=S)C(=O)N4[C@@H]32)cc1Oc1cc(C=O)ccc1O`?
**A.** Potency [1]: inactive; Potency [2]: inactive

**Q.** Which Potency [1] does the source give for `CCCc1cc(F)c(S(=O)(=O)N2CCN(S(=O)(=O)c3ccc4c(c3)OCCO4)CC2)cc1F` here?
**A.** The Potency was “inactive”.

**Q.** What about the Potency [2] of the same compound?
**A.** Its Potency is “inactive”.

**Q.** Which results are given for `CC(C)(C)NC(=O)Nc1nnc(-c2ccncc2)s1`?
**A.** Potency [1]: inactive; Potency [2]: inactive

**Q.** Which Potency [1] does the source give for `Cc1cccc(-n2cnc3cc(C(=O)N4CCC(Cc5ccccc5)CC4)ccc32)c1` here?
**A.** The Potency was “inactive”.

**Q.** What about the Potency [2] of the same compound?
**A.** The Potency was “inactive”.

**Q.** For `O=C(Nc1ccc2ccccc2c1)Nc1nnc(-c2ccc(Cl)cc2)s1`, which Potency [1] is on record?
**A.** Its Potency is “inactive”.

**Q.** What about the Potency [2] of the same compound?
**A.** Its Potency is “inactive”.

**Q.** Which results are given for `Cc1ccc(-c2cc(C(=O)Nc3ccc(-n4cccn4)cc3)c3ccccc3n2)cc1C`?
**A.** Potency [1]: inactive; Potency [2]: inactive

**Q.** With `O=C(CSc1nc(-c2ccc(F)cc2)nc2c1Cc1ccccc1O2)Nc1ccc(F)cc1` as the compound, how does the Potency [1] read?
**A.** Its Potency is “inactive”.

**Q.** And the Potency [2]?
**A.** Its Potency is “inactive”.

**Q.** `NS(=O)(=O)c1ccc(Cc2c(-c3cccc(-c4ccccc4)c3)nn(-c3nc(C(=O)O)cs3)c2C2CC2)cc1` was tested. Which Potency [1] did it give?
**A.** Its Potency is “inactive”.

**Q.** And the Potency [2]?
**A.** The Potency was “inactive”.

**Q.** `O=S(=O)(c1ccc2c(c1)OCCO2)N1CCN(S(=O)(=O)c2cccc[n+]2[O-])CC1` was tested. Which Potency [1] did it give?
**A.** Its Potency is “inactive”.

**Q.** And the Potency [2]?
**A.** The Potency was “inactive”.

**Q.** How did the Potency [1] turn out when `N#Cc1cnc(N[S+](=O)([O-])c2ccc(Nc3nc(-c4ccccc4)cs3)cc2)s1` was run?
**A.** Its Potency is “inactive”.

**Q.** And the Potency [2]?
**A.** Its Potency is “inactive”.

**Q.** Which Potency [1] does the source give for `Cc1ccc(NC(=O)c2cnn3c(C)cc(C)nc23)cc1` here?
**A.** The Potency was “inactive”.

**Q.** And the Potency [2]?
**A.** The Potency was “inactive”.

**Q.** Which Potency [1] does the source give for `OC(c1ccccc1)(c1ccccc1)c1cnc2ccccn12` here?
**A.** The Potency was “inactive”.

**Q.** And the Potency [2]?
**A.** The Potency was “inactive”.

**Q.** Which results are given for `Cc1cccc(C)c1SC1=NS(=O)(=O)c2ccccc21`?
**A.** Potency [1]: inactive; Potency [2]: inactive

**Q.** Which Potency [1] does the source give for `O=C(Nc1ncc(Cc2ccc(C(F)(F)F)cc2)s1)c1cnc(-c2ccccc2)s1` here?
**A.** The Potency was “inactive”.

**Q.** And the Potency [2]?
**A.** The Potency was “inactive”.

**Q.** Which results are given for `CC(C)(C)n1nc(Cc2cccc3ccccc23)c2c(N)ncnc21`?
**A.** Potency [1]: inactive; Potency [2]: inactive

**Q.** What does the source list for `Cc1c(P(=S)(c2ccccc2)c2ccccc2)[n+]2ccccc2n1CCCc1ccccc1`?
**A.** Potency [1]: inactive; Potency [2]: inactive

**Q.** Which results are given for `Cc1ccc(-c2ccc(=O)n(CC(=O)NCCc3ccccn3)n2)cc1`?
**A.** Potency [1]: inactive; Potency [2]: inactive

**Q.** How did the Potency [1] turn out when `CC(C)(C)c1cccc(-n2cnc3cc(C(=O)N4CCCCC4)ccc32)c1` was run?
**A.** Its Potency is “inactive”.

**Q.** What about the Potency [2] of the same compound?
**A.** Its Potency is “inactive”.

**Q.** Which Potency [1] does the source give for `O=C(Cn1ncccc1=O)NCCc1ccccc1` here?
**A.** Its Potency is “inactive”.

**Q.** And the Potency [2]?
**A.** Its Potency is “inactive”.

**Q.** What does the source list for `CCOc1ccc(CCNC(=O)c2cc3ccccc3o2)cc1OCC`?
**A.** Potency [1]: inactive; Potency [2]: inactive

**Q.** `COc1cccc(C2c3c(ncn(-c4ccc(-c5ccccc5)cc4)c3=N)Oc3ccc4ccccc4c32)c1` (stereo not given) was tested. Which Potency [1] did it give?
**A.** Its Potency is “inactive”.

**Q.** What about the Potency [2] of the same compound?
**A.** The Potency was “inactive”.

**Q.** With `Oc1ccc(CCc2ccccc2F)c2cccnc12` as the compound, how does the Potency [1] read?
**A.** Its Potency is “inactive”.

**Q.** And the Potency [2]?
**A.** Its Potency is “inactive”.

**Q.** For `O=S(=O)(NCC1CCC(NS(=O)(=O)c2c(F)cccc2F)CC1)c1ccc2c(c1)OCCO2` (stereo not given), which Potency [1] is on record?
**A.** The Potency was “inactive”.

**Q.** What about the Potency [2] of the same compound?
**A.** The Potency was “inactive”.

**Q.** With `NC(=O)c1cnc(N[C@@H]2CCCC[C@H]2N)nc1Nc1cccc(-n2nccn2)c1` as the compound, how does the Potency [1] read?
**A.** Its Potency is “inactive”.

**Q.** And the Potency [2]?
**A.** The Potency was “inactive”.

**Q.** Which results are given for `N#Cc1nc(Nc2cccc3ccccc23)nc(NC2CCCC2)n1`?
**A.** Potency [1]: inactive; Potency [2]: inactive

**Q.** `Nc1nc(NCC2CCC(CNS(=O)(=O)c3cccc4ccccc34)CC2)nc2ccccc12` (stereo not given) was tested. Which Potency [1] did it give?
**A.** The Potency was “inactive”.

**Q.** And the Potency [2]?
**A.** Its Potency is “inactive”.

**Q.** For `CC(C)(C)OC(=O)NCCCNc1ncnc2ccc(-c3ccc4c(c3)OCO4)cc12`, which Potency [1] is on record?
**A.** Its Potency is “inactive”.

**Q.** What about the Potency [2] of the same compound?
**A.** Its Potency is “inactive”.

**Q.** Which results are given for `Cc1ccc(S(=O)(=O)Nc2ccccc2C(=O)Nc2nc(-c3ccccc3)c(C)s2)cc1`?
**A.** Potency [1]: inactive; Potency [2]: inactive

**Q.** For `Cc1c(C(O)(c2ccccc2)c2ccccc2)[n+]2ccccc2n1C`, which Potency [1] is on record?
**A.** Its Potency is “inactive”.

**Q.** What about the Potency [2] of the same compound?
**A.** Its Potency is “inactive”.

**Q.** Which Potency [1] does the source give for `COc1ccc(C2Nc3ccccc3C(=O)N2Cc2ccco2)cc1CSc1c(C)cccc1C` (stereo not given) here?
**A.** The Potency was “inactive”.

**Q.** And the Potency [2]?
**A.** The Potency was “inactive”.

**Q.** Which Potency [1] does the source give for `Cn1ncc(Cl)c1-c1cc(C(=O)N[C@H](CN)Cc2ccc(F)c(F)c2)oc1Cl` here?
**A.** Its Potency is “inactive”.

**Q.** And the Potency [2]?
**A.** Its Potency is “inactive”.

Reference: PubChem BioAssay (NCATS)
